PubChem BioAssay (NCI)
This is part of a sample that, as a whole, favours compounds with a hit. Of some 79,000 tested, about 15% had one in any assay. Activity calls are given as the source filed them. Cut-off read from the data, not from the text of the source: active = growth inhibition above about 70%; inactive = the rest. Where a SMILES comes first, the peptide text is derived from it. The star is where a group is joined. Trt = c1ccc(C(c2ccccc2)(c2ccccc2)*)cc1; OtBu = CC(C)(C)O*

What was measured:
[1] = NCI Yeast Anticancer Drug Screen. Data for the rad50 strain (AID 155);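 note: 0% = growth of vehicle-only cultures of the same strain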; settings: S. cerevisiae rad50 strain growth inhibition, stronger effect = higher value
Procedure, shortened: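 A DNA repair-deficient yeast mutant serves as the test organism; compound-induced growth inhibition is calculated against vehicle-treated cells.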

[2] = NCI Yeast Anticancer Drug Screen. Data for the mec2-1 strain (AID 157); settings: S. cerevisiae mec2-1 strain, stronger effect = higher value
Procedure, shortened: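 Strain: mec2-1 (DNA repair/cell cycle alteration). Compound exposure, then growth measured; inhibition expressed relative to vehicle.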

[3] = NCI Yeast Anticancer Drug Screen. Data for the sgs1 mgt1 strain (AID 161);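 note: 0% = growth of cultures given vehicle only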; settings: S. cerevisiae sgs1 mgt1 strain, stronger effect = higher value
Procedure, shortened: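 Mutant yeast exposed to compound; growth scored against vehicle-only wells.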

[4] = NCI Yeast Anticancer Drug Screen. Data for the cln2 rad14 strain (AID 165);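 note: 0% = growth equal to vehicle treated cultures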; settings: S. cerevisiae cln2 rad14 strain, stronger effect = higher value
Procedure, shortened: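 Compounds are applied to the cln2 rad14 yeast strain, and growth is then compared with that of vehicle-treated cultures to give inhibition.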

[5] = NCI Yeast Anticancer Drug Screen. Data for the bub3 strain (AID 167); settings: S. cerevisiae bub3 mutant strain, stronger effect = higher value
Procedure, shortened: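 Inhibition values come from growth of compound-treated mutant yeast normalised to vehicle-treated controls.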

[6] = NCI Yeast Anticancer Drug Screen. Data for the mlh1 rad18 strain (AID 175); settings: S. cerevisiae mlh1 rad18 strain growth inhibition, stronger effect = higher value
Procedure, shortened: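 Read-out is yeast growth inhibition, calculated against vehicle-only controls. The compound was applied to a strain engineered with DNA damage repair alterations.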

[7] = at 5.0 µM (retest, dose inferred, filed as 0.5)
[8] = at 50.0 µM (retest, dose inferred, filed as 5.0)

Measured: growth inhibition

Cc1ccc(C(CN)(CCBr)c2ccc(C)cc2)cc1
inactive: [1]; [7] 63% | [2]; [7] 50% | [3]; [7] 59% | [4]; [7] 19% | [5]; [7] 36%
active: [1]; [8] 99% | [1]; at 50.0 µM 99.5% | [2]; [8] 98% | [2]; at 50.0 µM 99.5% | [3]; [8] 99% | [3]; at 50.0 µM 99.7% | [4]; [8] 90% | [4]; at 50.0 µM 99.4% | [5]; [8] 91% | [5]; at 50.0 µM 99% | [6]; [7] 92% | [6]; [8] 98% | [6]; at 50.0 µM 99.5%

O=c1cc2cccccc-2cc1O
active: [1]; [8] 94% | [1]; at 50.0 µM 87.2% | [2]; [8] 95% | [2]; at 50.0 µM 70% | [3]; [8] 96% | [3]; at 50.0 µM 83.5% | [4]; [8] 89% | [4]; at 50.0 µM 86% | [5]; [8] 95% | [5]; at 50.0 µM 91.5% | [6]; [8] 95% | [6]; at 50.0 µM 86.3%
inactive: [1]; [7] -132% | [2]; [7] -42% | [3]; [7] -48% | [4]; [7] -43% | [5]; [7] -65% | [6]; [7] -130%

CCN(CC)CCSCCCNc1cc(OC)cc2cccnc12
inactive: [1]; [7] -1% | [1]; [8] 24% | [1]; at 50.0 µM 67.5% | [2]; [7] 6% | [2]; [8] 29% | [2]; at 50.0 µM 59.6% | [3]; [7] 13% | [3]; [8] 54% | [4]; [7] 8% | [4]; [8] 32% | [5]; [7] 10% | [5]; [8] 54% | [5]; at 50.0 µM 54% | [6]; [7] 7% | [6]; [8] 28% | [6]; at 50.0 µM 65.3%
active: [3]; at 50.0 µM 71% | [4]; at 50.0 µM 78%

ON(Cc1ccccc1)C(=S)c1ccccc1
active: [1]; [8] 98% | [1]; at 50.0 µM 91.3% | [2]; [8] 99% | [2]; at 50.0 µM 92.8% | [3]; [8] 98% | [3]; at 50.0 µM 91.5% | [4]; [8] 92% | [4]; at 50.0 µM 89.3% | [5]; [8] 98% | [5]; at 50.0 µM 89% | [6]; [8] 98% | [6]; at 50.0 µM 90.7%
inactive: [1]; [7] 23% | [2]; [7] 19% | [3]; [7] 24% | [4]; [7] 1% | [5]; [7] 31% | [6]; [7] 25%

CN(C)CCNC(=O)c1cccc2ccc(-c3ccc(-c4ccccc4)cc3)nc12
inactive: [1]; [7] 4% | [2]; [7] -1% | [3]; [7] -1% | [4]; [7] 1% | [5]; [7] -41% | [6]; [7] 0%
active: [1]; [8] 99% | [1]; at 50.0 µM 99.2% | [2]; [8] 98% | [2]; at 50.0 µM 99.6% | [3]; [8] 99% | [3]; at 50.0 µM 99.2% | [4]; [8] 99% | [4]; at 50.0 µM 98.5% | [5]; [8] 99% | [5]; at 50.0 µM 99.1% | [6]; [8] 99% | [6]; at 50.0 µM 99.4%

COC(=O)Cn1/c(=N\N=C(/C)c2ccc(C)cc2)sc2ccccc21
inactive: [1]; [7] -13% | [1]; [8] 7% | [1]; at 50.0 µM 35% | [2]; [7] -2% | [2]; [8] -2% | [2]; at 50.0 µM 26.7% | [3]; [7] -10% | [3]; [8] 28% | [3]; at 50.0 µM 40.4% | [4]; [7] -10% | [4]; [8] 16% | [4]; at 50.0 µM 15.3% | [5]; [7] -11% | [5]; [8] 11% | [5]; at 50.0 µM 35.9% | [6]; [7] -20% | [6]; [8] 36% | [6]; at 50.0 µM 40.6%

CC(C)(C)OC(=O)CNC(=O)C(Cc1ccccc1)NC(=O)C(N)CSC(c1ccccc1)(c1ccccc1)c1ccccc1 (stereo not drawn) (H-Cys(Trt)-Phe-Gly-OtBu; configuration not given here)
inactive: [1]; [7] -3% | [1]; [8] 16% | [1]; at 50.0 µM 59.2% | [2]; [7] -5% | [2]; [8] 53% | [3]; [7] 0% | [3]; [8] 41% | [4]; [7] -5% | [4]; [8] 48% | [4]; at 50.0 µM 41.3% | [5]; [7] 1% | [5]; [8] 34% | [5]; at 50.0 µM 17.9% | [6]; [7] -3% | [6]; [8] 45%
active: [2]; at 50.0 µM 82.2% | [3]; at 50.0 µM 76.5% | [6]; at 50.0 µM 73.3%

Cc1ccc(/C=N\NC(=S)N/N=C/c2ccc(C)cc2)cc1
active: [1]; [8] 98% | [2]; [8] 99% | [3]; [8] 99% | [3]; at 50.0 µM 74.8% | [4]; [8] 98% | [5]; [8] 99% | [5]; at 50.0 µM 94.5% | [6]; [8] 98%
inactive: [1]; [7] -6% | [1]; at 50.0 µM 30.3% | [2]; [7] 2% | [2]; at 50.0 µM 40% | [3]; [7] 2% | [4]; [7] -43% | [4]; at 50.0 µM 20% | [5]; [7] -4% | [6]; [7] 0% | [6]; at 50.0 µM 59%

O=S(=O)(Nc1nccs1)c1ccc(N=Cc2cn(Cc3ccccc3)c3ccccc23)cc1
active: [1]; at 50.0 µM 82.3% | [3]; at 50.0 µM 85.9%
inactive: [1]; [7] 3% | [1]; [8] 53% | [2]; [7] -3% | [2]; [8] 7% | [2]; at 50.0 µM 36.4% | [3]; [7] 3% | [3]; [8] 57% | [4]; [7] 9% | [4]; [8] 11% | [4]; at 50.0 µM 27.4% | [5]; [7] 1% | [5]; [8] 8% | [5]; at 50.0 µM 9.5% | [6]; [7] 5% | [6]; [8] 38% | [6]; at 50.0 µM 52.4%
